# Laboratory results taken from PubChem BioAssay.
# Values joined by “and” are separate entries in the source; they are usually repeats but may differ in a detail not shown here. Identical values can stand only once. Active and inactive are the calls of the source. Unless noted, no stated cut-off is given here; in the data, active means inhibition above about 80%; inactive means the rest.
# Legend:
# [1] = compounds altering viability of human ES cells (AID 493140; call rule not given here;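 further: cells exposed to compounds for four days before counting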); conditions: human embryonic stem cell survival screen; stronger effect = higher value
# [2] = viability loss with induced miR-34 in A549 – imaging, A549 dox-inducible miR-34, nuclei and caspase counts, primary screen (AID 1347080;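 active means compounds whose cell count with miR-34 switched on is under 0.7 times the count with it off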); conditions: A549 miR-34 inducible, Hoechst nuclei count, 48 h
# [3] = MELAS cybrid and Rieske KO viability enhancers – cell-based, MELAS cybrids, Rieske KO mouse fibroblasts, CellTiter-Glo, primary screen (AID 1508586;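 active means mean z-score across replicates of 1.96 or higher in either the MELAS or the Rieske mutant cell line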;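 further: z relative to plate mean and SD of compound and empty wells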); conditions: low glucose
# [4] = growth inhibition, single agent or in combination, cell-based, chromothripsis tumors, cisplatin or BGB combos (AID 1671449); conditions: LFS_MB_P medulloblastoma cells;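 further: cells exposed for 96 hours; 0% = vehicle DMSO and 100% = killing by high DMSO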
# [5] = growth inhibition, single agent and combos, cell-based, chromothripsis tumors, cisplatin or BGB combos (AID 1671450); conditions: HDN33 neuroblastoma cells, stronger effect = higher value;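 further: cells exposed to compound for four days; 0% = vehicle DMSO and 100% = cell killing by high DMSO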
# [6] = growth inhibition, single agents and combos, ICB984, cell-based, cisplatin or BGB combos, synergistic combos for chromothripsis tumors (AID 1671451; call rule not given here;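 further: cells exposed for 96 hours before readout; 0% = vehicle DMSO and 100% = killing by high DMSO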); conditions: ICB984 medulloblastoma cells, drug combinations, stronger effect = higher value
# [7] = growth inhibition, single agents and combos, LFS_MB_1R, cell-based, cisplatin or BGB combos, synergistic combos for chromothripsis tumors (AID 1671452); conditions: LFS_MB_1R medulloblastoma cells, stronger effect = higher value;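 further: cells exposed for 96 hours before readout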
# [8] = growth inhibition, single agents and combos, HTB85, cell-based, BGB or cisplatin IC20 combos, synergistic combos for chromothripsis tumors (AID 1671453); conditions: HTB85 osteosarcoma cells, drug combinations, stronger effect = higher value;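 further: cells exposed for 96 hours before readout; 0% = vehicle DMSO and 100% = high DMSO killing control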
# [9] = growth inhibition, single agents and combos, CRL2098, cell-based, BGB or cisplatin IC20 combos, synergistic combos for chromothripsis tumors (AID 1671454); conditions: CRL2098 osteosarcoma cells, drug combinations, stronger effect = higher value;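 further: cells exposed for 96 h before readout; 0% = vehicle DMSO and 100% = killing by high DMSO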
# [10] = growth inhibition, single agents and combos, HD-MB03, cell-based, BGB or cisplatin IC20 combos, synergistic combos for chromothripsis tumors (AID 1671455; in the data active means inhibition above about 83%;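 further: 0% = vehicle DMSO and 100% = high DMSO as cytotoxic control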); conditions: HD-MB03 medulloblastoma cells, stronger effect = higher value
# [11] = growth inhibition, single agents and combos, UWB1.289, cell-based, BGB or cisplatin combos, synergistic combos for chromothripsis tumors (AID 1671456); conditions: UWB1.289 ovarian carcinoma cells, stronger effect = higher value;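 further: cells exposed to compound for four days; 0% = vehicle DMSO and 100% = killing by high DMSO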
# [12] = growth inhibition, single agents and combos, LFS_MB_2R, cell-based, cisplatin combos, synergistic combos for chromothripsis tumors (AID 1671457); conditions: LFS_MB_2R medulloblastoma cells, stronger effect = higher value;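 further: cells exposed to compound for four days before readout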
# [13] = growth inhibition, MDA-MB-436, cell-based, BGB or cisplatin combos, synergistic combos for chromothripsis tumors (AID 1671458; call rule not given here;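 further: cells exposed for 96 hours; 0% = vehicle DMSO and 100% = killing by high DMSO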); conditions: MDA-MB-436 breast carcinoma growth inhibition, drug combinations, stronger effect = higher value
# [14] = UWB1.289_BRCA1 ovarian cancer growth, cell-based, BGB or cisplatin combinations (AID 1671459); conditions: UWB1.289 BRCA1 ovarian carcinoma, drug combinations, stronger effect = higher value
# [15] = drug combination toxicity in non-malignant astrocytes – cell-based, BGB or cisplatin IC20 combos, cytotoxicity control for chromothriptic childhood tumor combination screen (AID 1671460); conditions: Human astrocytes, viability inhibition, drug combinations, at 0.5 µM, stronger effect = higher value;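 further: cells exposed to compounds for 96 hours before viability readout; 0% = vehicle and 100% = killing control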
# [16] = BT084 cell growth, single and combined drugs, ICGC_MB145, cisplatin and BGB IC40 combos (AID 1671461); conditions: BT084 medulloblastoma cells, drug combinations, stronger effect = higher value;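 further: cells exposed to drugs for 96 hours; 0% = vehicle DMSO and 100% = high DMSO full killing control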
# [17] = RCMB18 cell growth, single agent and combined, cisplatin and BGB IC40 combos (AID 1671462); conditions: RCMB18 medulloblastoma cells, stronger effect = higher value;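 further: cells exposed to compound for four days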
# [18] = CRL1545 cell growth, single agent and combined, cisplatin and BGB IC20 combos (AID 1671464); conditions: CRL1545 osteosarcoma cells, stronger effect = higher value;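 further: cells exposed to compound for 96 hours before readout; 0% = vehicle DMSO and 100% = high DMSO killing control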
# [19] = P. berghei load reduction in hepatocytes – cell-based, HepG2, luciferase luminescence, HepG2 viability, primary screen (AID 624349; in the data active means parasite load remaining mostly below about 12%, no sharp cut-off; inactive means mostly above about 10%;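 further: 100% = mean of DMSO negative control wells on the same plate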); conditions: P. berghei liver stage in HepG2, luciferase luminescence, concentration not given here; parasite load remaining: stronger effect = lower value; viability: measured here: HepG2 viability without parasites
# [20] = stronger effect = lower value, cell number ratio, induced over uninduced
# [21] = measured here: relative caspase fold change +Dox/-Dox
# [22] = measured here: total cells with miR-34 induction, stronger effect = lower value
# [23] = measured here: total cells without miR-34 induction
# [24] = MELAS cybrid survival, CellTiter-Glo 48 h, stronger effect = higher value
# [25] = Rieske KO mouse fibroblast survival, CellTiter-Glo 72 h
# [26] = measured here: combination with BGB IC40, at 0.05 µM
# [27] = measured here: with BGB IC20 combination, at 0.5 µM
# [28] = measured here: with cisplatin IC20 combination, at 0.5 µM
# [29] = measured here: combination with cisplatin, at 0.5 µM
# [30] = measured here: combination with cisplatin, at 5 µM
smiles,measurement,setting,value
Cc1cn(C2CC(N=[N+]=[N-])C(CO)O2)c(=O)[nH]c1=O (centres undefined),survival,[1],10.2 (inactive)
same,fold change,[2]; [20],0.983 (inactive)
same,fold change,[2]; [21],1.14
same,cell count,[2]; [22],8190
same,cell count,[2]; [23],8330
same,z-score,[3]; [24],-0.326 (inactive)
same,z-score,[3]; [25],-0.454
same,inhibition,"[4]; at 0.5 µM, stronger effect = higher value",-14.1% (inactive) and -29.8% (inactive)
same,inhibition,"[4]; measured here: combination with BGB IC20, at 0.005 µM",-13.1% and -7.61%
same,inhibition,"[4]; measured here: combination with BGB IC40, at 0.005 µM",-10.5% and -37.1%
same,inhibition,[4]; [26],-24.2% and -22.6%
same,inhibition,"[4]; measured here: combination with cisplatin, at 0.5 µM, stronger effect = higher value",-21.8% and -53%
same,inhibition,"[4]; measured here: combination with cisplatin, at 5 µM, stronger effect = higher value",-32.8% and -21.5%
same,inhibition,"[5]; BGB combo, at 5 µM",-43.8% and -18.1%
same,inhibition,[5]; at 0.5 µM,-49.6% (inactive) and 10.8% (inactive)
same,inhibition,"[5]; cisplatin combo, at 5 µM",-26% and 16.6%
same,inhibition,[5]; [27],-50.2% and 15%
same,inhibition,[5]; [28],-46.8% and 4.29%
same,inhibition,"[5]; single agent, at 5 µM",-44.8% and -1.12%
same,inhibition,"[6]; BGB IC20 combo, at 0.005 µM",-34.8% and -14.5%
same,inhibition,"[6]; BGB IC40 combo, at 0.005 µM",-37.8% and -34.3%
same,inhibition,"[6]; BGB IC40 combo, at 0.05 µM",-19.4% and -8.93%
same,inhibition,[6]; at 0.5 µM,-42.3% (inactive) and -13.3% (inactive)
same,inhibition,"[6]; cisplatin combo, at 0.05 µM",-22.8% and -13.2%
same,inhibition,"[6]; cisplatin combo, at 0.5 µM",-48.8% and -6.3%
same,inhibition,"[6]; cisplatin combo, at 5 µM",-19.3% and -19.8%
same,inhibition,"[6]; measured here: 5 uM single agent, at 5 µM",-29% and -10.5%
same,inhibition,[7]; at 0.5 µM,-35.4% (inactive) and -15.1% (inactive)
same,inhibition,[7]; [26],-33.7% and -15%
same,inhibition,[7]; [29],-50% and -12.6%
same,inhibition,[7]; [30],-73.7% and 10.3%
same,inhibition,[8]; at 0.5 µM,-30.9% (inactive) and 5.14% (inactive)
same,inhibition,"[8]; measured here: with BGB IC20, at 0.5 µM",-44.2% and -2.77%
same,inhibition,"[8]; measured here: with BGB IC20, at 5 µM",-49% and -21.3%
same,inhibition,"[8]; measured here: with cisplatin IC20, at 0.5 µM",-19.6% and 10.7%
same,inhibition,"[8]; measured here: with cisplatin IC20, at 5 µM",-35.3% and 18.4%
same,inhibition,"[8]; single agent, at 5 µM",-30.3% and -3.23%
same,inhibition,[9]; at 0.5 µM,-75.6% (inactive) and -23.9% (inactive)
same,inhibition,"[9]; measured here: combination with BGB at IC20, at 0.5 µM",-42.6% and -11.7%
same,inhibition,"[9]; measured here: combination with cisplatin at IC20, at 0.5 µM",-96.9% and -12%
same,inhibition,[10]; at 0.5 µM,-21.5% (inactive) and -4.43% (inactive)
same,inhibition,"[10]; measured here: combo with BGB at IC20, at 0.5 µM",-16.2% and -1.6%
same,inhibition,"[10]; measured here: combo with cisplatin at IC20, at 0.5 µM",-27.8% and -2.64%
same,inhibition,[11]; at 0.5 µM,-6.97% (inactive) and -2.38% (inactive)
same,inhibition,"[11]; measured here: inhibition with BGB combination, at 0.05 µM",-33.2% and -11.1%
same,inhibition,"[11]; measured here: inhibition with cisplatin combination, at 0.05 µM",-13% and -8.1%
same,inhibition,[12]; at 0.5 µM,3.25% (inactive) and -11.1% (inactive)
same,inhibition,[12]; [29],-9.8% and -20.4%
same,inhibition,[12]; [30],-113% and -20.1%
same,inhibition,[13]; at 0.5 µM,-19.9% (inactive) and -9.1% (inactive)
same,inhibition,"[13]; measured here: BGB combination, at 0.5 µM",-17.7% and -10.4%
same,inhibition,"[13]; measured here: BGB combination, at 5 µM",-13.1% and -23.1%
same,inhibition,"[13]; measured here: cisplatin combination, at 0.5 µM",-42.5% and -8.26%
same,inhibition,"[13]; measured here: cisplatin combination, at 5 µM",-32% and 1.63%
same,inhibition,"[14]; BGB combination, concentration series, at 5 µM",-27.1% and 1.57%
same,inhibition,[14]; at 0.5 µM,-15.8% (inactive) and 1.59% (inactive)
same,inhibition,"[14]; cisplatin combination, concentration series, at 5 µM",-5.2% and 7.24%
same,inhibition,[15],1.65% (inactive) and 1.35% (inactive)
same,inhibition,[15]; measured here: combo with BGB IC20,10% and -0.346%
same,inhibition,[15]; measured here: combo with cisplatin IC20,-32% and 7.19%
same,inhibition,[16]; at 0.5 µM,-31.2% (inactive) and -18.3% (inactive)
same,inhibition,"[16]; cisplatin combination, at 0.5 µM",-20.4% and -7.03%
same,inhibition,"[16]; cisplatin combination, at 5 µM",-13.7% and 8.51%
same,inhibition,"[16]; measured here: BGB IC40 combination 0.05 uM, at 0.05 µM",-13.5% and -22.4%
same,inhibition,"[16]; single agent, at 5 µM",-33.2% and -6.84%
same,inhibition,[17]; at 0.5 µM,-27.2% (inactive) and -6.41% (inactive)
same,inhibition,"[17]; cisplatin combo, at 5 µM",-15.6% and -7.21%
same,inhibition,"[17]; measured here: BGB IC40 combination, at 0.05 µM",-27% and -25%
same,inhibition,[17]; [29],-39.9% and -10.1%
same,inhibition,"[17]; single agent, at 5 µM",-41.5% and -29.4%
same,inhibition,[18]; at 0.5 µM,-61.3% (inactive) and 13.1% (inactive)
same,inhibition,[18]; [27],-40.5% and 10%
same,inhibition,[18]; [28],-75.6% and 14.6%
same,inhibition,"[18]; single agent, at 0.05 µM",-59.4% and 9.83%
same,inhibition,"[18]; single agent, at 5 µM",-40.3% and 11.6%
O=C1NCCN1c1ncc([N+](=O)[O-])s1,survival,[1],3.92 (inactive)
same,parasite load remaining,[19],95% (inactive) and 83.2% (inactive)
same,viability,[19],122% and 79.5%
same,fold change,[2]; [20],0.899 (inactive)
same,fold change,[2]; [21],1.68
same,cell count,[2]; [22],8920
same,cell count,[2]; [23],9920
same,z-score,[3]; [24],0.58 (inactive)
same,z-score,[3]; [25],-0.169
